For 13 molecules, potency estimated from few doses results are on record in PMC11062922 (Nature Chemical Biology, 2023).

Holding throughout (design): species or system human, MV4-11 + K-562 + COLO205 + SK-N-BE2 + OVCAR-8
The test system of one assay is BUB1. Conditions: read-out: apparent Kd, n = 1.
The subject of a further assay is CSNK1A1. Conditions: read-out: apparent Kd, n = 1.
For the next assay, the system named is CSNK1E. Conditions: read-out: apparent Kd, n = 1.
The test system of the next assay is EPHA2. Conditions: read-out: apparent Kd, n = 1.
In another assay the test system is HCK. Conditions: read-out: apparent Kd, n = 1.
A further assay has as its system MARK2. The settings on record: read-out: apparent Kd, n = 1.
A further assay relates to PRKAA2. The settings on record: read-out: apparent Kd, n = 1.
A further assay deals with SRC. The settings on record: read-out: apparent Kd, n = 1.
The subject of another assay is YES1. The settings on record: read-out: apparent Kd, n = 1.
The subject of a further assay is MAPK8. Conditions: read-out: apparent Kd, n = 1.
For the next assay, the system named is PHKG2. The settings on record: read-out: apparent Kd, n = 1.
In another assay the test system is ROCK2. Conditions: read-out: apparent Kd, n = 1.
In another assay the test system is RIOK2. Conditions: read-out: apparent Kd; compound concentrations:100 nM and 1000 nM (sheet 'Samples'); n = 1.
The next assay concerns RPS6KA4. Conditions: read-out: apparent Kd, n = 1.
The subject of a further assay is STK16. Conditions: read-out: apparent Kd; compound concentrations:100 nM and 1000 nM (sheet 'Samples'); n = 1.
A further assay concerns STK3. Conditions: read-out: apparent Kd; compound concentrations:100 nM and 1000 nM (sheet 'Samples'); n = 1.
For a further assay, the system named is PRKX. The settings on record: read-out: apparent Kd, n = 1.
In the next assay the test system is TNIK. Conditions: read-out: apparent Kd; compound concentrations: 100 nM and 1000 nM (sheet 'Samples'), CATDS: 3.2855545776320001E-2; n = 1.
Where [1] appears, read: compound concentrations:100 nM and 1000 nM (sheet 'Samples').

Each structure is given as a SMILES string. Read-outs that look alike come from different tables or passages of the source.

On to `CC(C)N1CCC(n2cnc(-c3ccc(F)cc3)c2-c2ccnc(N)n2)CC1` [SB-223132], for which the potency estimated from few doses with BUB1 (setting [1]) is 1670 nM; with CSNK1A1 (setting [1]), 158 nM; in the assay with CSNK1E (setting [1]), 77.8 nM; in the assay on EPHA2 (setting [1]) it was 735 nM; in the assay on HCK (setting [1]) it was 969 nM; with MARK2 (setting [1]), 1570 nM. The figures for the potency estimated from few doses with PRKAA2 (setting [1]), with SRC (setting [1]) and in the assay on YES1 (setting [1]) were 1290 nM, 964 nM and 758 nM, respectively.

In the case of `CCOC(=O)N1CCC(n2cnc(-c3ccc(F)cc3)c2-c2ccnc(N)n2)CC1` [SB-219952], the potency estimated from few doses is 1170 nM with BUB1 (compound concentrations: 100 nM and 1000 nM (sheet 'Samples'), CATDS: 8.9704944978388403E-3); 44.2 nM in the assay with CSNK1A1 (compound concentrations: 100 nM and 1000 nM (sheet 'Samples'), CATDS: 5.7270515376472299E-2); 27.3 nM in the assay with CSNK1E (compound concentrations: 100 nM and 1000 nM (sheet 'Samples'), CATDS: 8.1899018563860101E-2); 726 nM in the assay with EPHA2 (compound concentrations: 100 nM and 1000 nM (sheet 'Samples'), CATDS: 1.0740036537242301E-2); 814 nM with HCK (compound concentrations: 100 nM and 1000 nM (sheet 'Samples'), CATDS: 1.02495423413253E-2); 1210 nM in the assay on MAPK8 (compound concentrations: 100 nM and 1000 nM (sheet 'Samples'), CATDS: 8.8818893864712808E-3). For the same molecule, the potency estimated from few doses is 1120 nM in the assay on MARK2 (compound concentrations: 100 nM and 1000 nM (sheet 'Samples'), CATDS: 9.1119285329163396E-3); 916 nM in the assay with PHKG2 (compound concentrations: 100 nM and 1000 nM (sheet 'Samples'), CATDS: 9.7897546431884499E-3); 698 nM in the assay on PRKAA2 (compound concentrations: 100 nM and 1000 nM (sheet 'Samples'), CATDS: 1.0917376994103299E-2); 802 nM in the assay with SRC (compound concentrations: 100 nM and 1000 nM (sheet 'Samples'), CATDS: 1.0314047860945599E-2); 755 nM with YES1 (compound concentrations: 100 nM and 1000 nM (sheet 'Samples'), CATDS: 1.05685479515238E-2).

Consider `Cl.Nc1c(C(=O)c2cccc(C#CCN3CCCCC3)c2)cnn1-c1ccc(F)cc1` [RO1154461-001], for which the potency estimated from few doses in the assay with BUB1 (compound concentrations: 100 nM and 1000 nM (sheet 'Samples'), CATDS: 1.00986377445768E-2) was 1860 nM; in the assay on EPHA2 (compound concentrations: 100 nM and 1000 nM (sheet 'Samples'), CATDS: 1.6105152878217399E-2) it was 472 nM; in the assay with HCK (compound concentrations: 100 nM and 1000 nM (sheet 'Samples'), CATDS: 1.18075673820272E-2), 1060 nM; in the assay on PRKAA2 (compound concentrations: 100 nM and 1000 nM (sheet 'Samples'), CATDS: 1.20335296051875E-2), 1000 nM; with SRC (compound concentrations: 100 nM and 1000 nM (sheet 'Samples'), CATDS: 1.30987485498882E-2), 787 nM; in the assay on YES1 (compound concentrations: 100 nM and 1000 nM (sheet 'Samples'), CATDS: 1.4471532311659799E-2), 608 nM.

As to `CN(c1ccc(NC(=O)Nc2cccc(Cl)c2)cc1)c1ccnc(N)n1.Cl` [GW830707A], the potency estimated from few doses is 44.8 nM with EPHA2 (compound concentrations: 100 nM and 1000 nM (sheet 'Samples'), CATDS: 2.1264502158694101E-2); 16.9 nM with ROCK2 (compound concentrations: 100 nM and 1000 nM (sheet 'Samples'), CATDS: 3.3185939241444598E-2); 38.6 nM in the assay with SRC (compound concentrations: 100 nM and 1000 nM (sheet 'Samples'), CATDS: 2.2534153996718501E-2); 34.5 nM with YES1 (compound concentrations: 100 nM and 1000 nM (sheet 'Samples'), CATDS: 2.3597692911318701E-2).

For `CNC(=O)c1ccccc1Nc1nc(Nc2ccc(N3CCOCC3)cc2)ncc1Cl.Cl` [GSK1576028A], the potency estimated from few doses in the assay with HCK (setting [1]) is 676 nM; in the assay on MAPK8 (setting [1]), 88.4 nM; in the assay on PRKAA2 (setting [1]) it was 688 nM; with RIOK2, 2140 nM; in the assay with RPS6KA4 (setting [1]) it was 427 nM; in the assay on SRC (setting [1]), 1280 nM. Besides, the potency estimated from few doses in the assay on STK16 is 1770 nM; in the assay on STK3, 1270 nM; in the assay with YES1 (setting [1]), 322 nM.

In the case of `NCCNS(=O)(=O)c1ccc(-c2ccnc3[nH]ccc23)cc1` [GSK977617A], the potency estimated from few doses was 441 nM in the assay on EPHA2 (setting [1]); 765 nM in the assay with HCK (setting [1]); 721 nM in the assay on PRKAA2 (setting [1]); 487 nM with PRKX (setting [1]); 1170 nM in the assay with RIOK2; 97.3 nM in the assay with ROCK2 (setting [1]). The potency estimated from few doses is 588 nM in the assay with RPS6KA4 (setting [1]), 589 nM in the assay with SRC (setting [1]) and 518 nM in the assay with YES1 (setting [1]).

Turning to `CCn1c(-c2nonc2N)nc2c(C#CC(C)(C)O)nc(OC[C@@H](N)c3ccccc3)cc21` [GSK938890A], the potency estimated from few doses was 36.6 nM with PRKX (compound concentrations: 100 nM and 1000 nM (sheet 'Samples'), CATDS: 0.16139090072401199); 1160 nM in the assay on ROCK2 (compound concentrations: 100 nM and 1000 nM (sheet 'Samples'), CATDS: 5.36427183140821E-2).

With `Cl.Cl.NCC(C(=O)Nc1cc(Br)c(-c2ccnc3[nH]ccc23)s1)c1ccccc1.NCC(C(=O)Nc1cc(Br)c(-c2ccnc3[nH]ccc23)s1)c1ccccc1` (centres unmarked) [GSK1269851A], the potency estimated from few doses with BUB1 (setting [1]) is 2170 nM; in the assay with EPHA2 (setting [1]), 505 nM; in the assay on HCK (setting [1]), 554 nM; in the assay on PHKG2 (setting [1]), 2300 nM; in the assay on PRKAA2 (setting [1]), 1130 nM; in the assay with PRKX (setting [1]) it was 1890 nM. In addition, the values for the potency estimated from few doses with ROCK2 (setting [1]), in the assay on SRC (setting [1]) and in the assay with YES1 (setting [1]) were 1330 nM, 523 nM and 378 nM, respectively.

In the case of `CN1C[C@@H]2Cn3c(c(C4=C(c5cn(C)c6ccccc56)C(=O)NC4=O)c4ccccc43)C[C@H]2C1.Cl` [RO0320234-001], the potency estimated from few doses in the assay on EPHA2 (setting [1]) was 59.7 nM; in the assay on HCK (setting [1]), 317 nM; in the assay with PHKG2 (setting [1]), 2180 nM; in the assay on PRKAA2 (setting [1]), 448 nM; with PRKX (setting [1]), 925 nM; with RPS6KA4 (setting [1]) it was 1630 nM. Moreover, the potency estimated from few doses with SRC (setting [1]) was 120 nM; in the assay with YES1 (setting [1]), 97.8 nM.

For the molecule `O=C1N=C(NCCc2ccc(Cl)cc2)S/C1=C\c1ccc2ncccc2c1` [RO4498479-000], the potency estimated from few doses in the assay with BUB1 (compound concentrations: 100 nM and 1000 nM (sheet 'Samples'), CATDS: 7.8507646745445397E-3) is 1070 nM; with EPHA2 (compound concentrations: 100 nM and 1000 nM (sheet 'Samples'), CATDS: 1.41311052368837E-2), 277 nM; with HCK (compound concentrations: 100 nM and 1000 nM (sheet 'Samples'), CATDS: 1.17279601666646E-2), 393 nM; in the assay with MARK2 (compound concentrations: 100 nM and 1000 nM (sheet 'Samples'), CATDS: 8.1372297919538004E-3) it was 960 nM; with PHKG2 (compound concentrations: 100 nM and 1000 nM (sheet 'Samples'), CATDS: 8.2148610451916008E-3) it was 932 nM; with PRKAA2 (compound concentrations: 100 nM and 1000 nM (sheet 'Samples'), CATDS: 9.27662971485879E-3), 667 nM. Moreover, the potency estimated from few doses in the assay with PRKX (compound concentrations: 100 nM and 1000 nM (sheet 'Samples'), CATDS: 9.1029786610764794E-3) was 700 nM; in the assay on RPS6KA4 (compound concentrations: 100 nM and 1000 nM (sheet 'Samples'), CATDS: 7.6189107816006501E-3), 1190 nM; in the assay on SRC (compound concentrations: 100 nM and 1000 nM (sheet 'Samples'), CATDS: 1.16822109686501E-2) it was 396 nM; in the assay with YES1 (compound concentrations: 100 nM and 1000 nM (sheet 'Samples'), CATDS: 1.22768983688542E-2), 359 nM.

For `Cl.NCc1ccc(-c2nc(-c3ccc(Cl)c(O)c3)c(-c3ccncc3)[nH]2)cc1` [SB-476429-A], the potency estimated from few doses in the assay with BUB1 (setting [1]) was 2020 nM; in the assay on CSNK1E (setting [1]), 1380 nM.

Regarding `CCn1c(-c2nonc2N)nc2c(-c3ccccc3)ncc(OCCCN)c21.CCn1c(-c2nonc2N)nc2c(-c3ccccc3)ncc(OCCCN)c21.O=C(O)C(F)(F)F.O=C(O)C(F)(F)F` [GSK260205A], the potency estimated from few doses with BUB1 (compound concentrations: 100 nM and 1000 nM (sheet 'Samples'), CATDS: 0.117322615111941) was 59 nM; in the assay on CSNK1E (compound concentrations: 100 nM and 1000 nM (sheet 'Samples'), CATDS: 3.6163147578600598E-2), 706 nM; with TNIK, 950 nM.

For `COc1cccc2c(-c3ccncc3)c(-c3ccc(F)cc3)nn12` [GW468513X], the potency estimated from few doses is 739 nM in the assay on BUB1 (compound concentrations: 100 nM and 1000 nM (sheet 'Samples'), CATDS: 4.5362878745682803E-2); 666 nM with CSNK1A1 (compound concentrations: 100 nM and 1000 nM (sheet 'Samples'), CATDS: 4.67055815056669E-2); 140 nM in the assay on CSNK1E (compound concentrations: 100 nM and 1000 nM (sheet 'Samples'), CATDS: 8.4108879944504403E-2); 1750 nM in the assay with MAPK8 (compound concentrations: 100 nM and 1000 nM (sheet 'Samples'), CATDS: 3.7375924419407701E-2).
